# Source: PubChem BioAssay AID623868 (Vanderbilt High Throughput Screening Facility, 2012)
# About 760 (36%) of roughly 2,100 compounds were called active.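 Rule for the calls: active = thallium-flux fluorescence traces judged by eye to show enhanced or reduced glutamate response, manual score 1 or -1, so both directions (some results past the limit were not filed as active); inactive = the rest, including fluorescent or raised-baseline compounds.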 Only a sample is shown.
# Experiment: thallium influx changes without GIRK channels – cell-based, HEK-293 rmGlu8, no GIRK, thallium flux, counter-screen for GIRK activator project, confirmation (AID 623868);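 note: extra codes mark interference with 3 for fluorescent and 4 for baseline rise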
# Conditions: thallium flux fluorescence, at 10 µM, actives lie on both sides, codes: 1 enhancer, -1 blocker, 0 none, thallium stimulus containing EC20 glutamate
row,Compound,manual score
1,CCN(c1ccccc1)S(=O)(=O)c1ccc(NC(=S)NC(=O)c2ccc(Br)o2)cc1,1 (active)
2,O=C(C1CCN(c2ncnc3c2sc2cccc(F)c23)CC1)N1CCOCC1,-0.5 (inactive)
3,CC(=O)Nc1ccc(S(=O)(=O)NC(C(=O)O)C2=CCC=CC2)cc1 (centres undefined),0 (inactive)
4,CCOc1cc(-c2noc(-c3cccnc3)n2)ccc1OC,0 (inactive)
5,O=C(COC(=O)c1cccc(N2C(=O)c3ccccc3C2=O)c1)Nc1ccccc1,0 (inactive)
6,O=C(CC(=O)c1ccccc1O)c1cccc(F)c1,1 (active)
7,CCN(CC)c1ccc2cc(-c3nnc(-c4ccccc4)o3)c(=O)oc2c1,3 (inactive)
8,O=C(CN1C(=O)c2ccccc2C1=O)Nc1sc2c(c1C(=O)NCC1CCCO1)CCC2 (centres undefined),0 (inactive)
9,CC(C)CC(=O)CN1C(=O)C2(OCCO2)c2ccccc21,0 (inactive)
10,O=C(CN1CCOCC1)Nc1ccc(C2CCCCC2)cc1,0 (inactive)
11,OC(c1ccccc1)C1CN(Cc2ccccc2)CCC1(O)c1ccccc1 (centres undefined),0 (inactive)
12,COc1cccc(C(=O)NC(=S)N2CCN(c3ccc(C(F)(F)F)cc3[N+](=O)[O-])CC2)c1,1 (active)
13,CC1=NN(c2ccccc2)C(=O)C1C(=O)c1ccc(Cl)cc1 (centres undefined),1 (active)
14,N#Cc1nc(COc2ccccc2)oc1N1CCN(c2cccc(Cl)c2)CC1,0 (inactive)
15,COc1cc(/C=C2/SC(=S)NC2=O)ccc1OS(=O)(=O)c1ccc(C)cc1,1 (active)
16,COc1cc(NC(=O)CS(=O)(=O)c2ccc(C)cc2)cc(OC)c1OC,0 (inactive)
17,CCCCN(CCCC)c1ccc(C(=O)c2ccccc2C(=O)O)c(O)c1,-0.5 (inactive)
18,Cc1sc2c(c1C)CN(C1CC(C)(C)NC(C)(C)C1)CN2C(=O)c1ccco1,0 (inactive)
19,Cc1c(C(=O)O)sc2nc3n(c(=O)c12)CCC(C)CC3 (centres undefined),0 (inactive)
20,O=C(Nc1ccc(CN2CCOCC2)cc1)c1cc2ccccn2n1,0 (inactive)
21,Cc1cccc(N=C2NC(=O)/C(=C/C=C/c3ccco3)S2)c1C,1 (active)
22,Cc1cccc(C)c1NC(=O)C(NC(=O)c1ccccn1)c1ccc([N+](=O)[O-])cc1 (centres undefined),0 (inactive)
23,Cc1nnc(NC(=O)CCSc2ccccc2)s1,0 (inactive)
24,O=C1NC(=S)/C(=C\c2ccc(-c3ccccc3Cl)o2)S1,3 (inactive)
25,Cc1ccc(NC(=O)COc2cccnc2[N+](=O)[O-])cc1S(=O)(=O)N1CCCCC1,0 (inactive)
26,CS(=O)(=O)c1ccc2nc(NC(=O)C3C4C=CC(C4)C3C(=O)O)sc2c1 (centres undefined),0 (inactive)

row,Compound,manual score
1,S=C(NN=C(C1CC1)C1CC1)Nc1ccccc1,0 (inactive)
2,O=C(CCS(=O)NCc1ccccc1)NCc1ccccc1 (centres undefined),0 (inactive)
3,Cc1ccc(OCC(=O)N/N=C/c2cccn2C)cc1,0 (inactive)
4,CC1CCCCC1n1c(=S)[nH]c2ccccc2c1=O (centres undefined),1 (active)
5,CC(C)COn1c(=S)[nH]c2ccccc2c1=O,1 (active)
6,COc1ccc(C(=O)Nc2ccc(S(=O)(=O)NCc3ccco3)cc2)cc1OC,-0.5 (inactive)
7,CCCN(CC1CC1)C(=S)Nc1ccc(Oc2ccccc2)cc1,0 (inactive)
8,CCN(CC)CCCn1c(=S)[nH]c2cc(Cl)ccc2c1=O,0 (inactive)
9,CCCN(CCC)C(=S)NC(=O)c1ccc(-c2ccccc2)cc1,1 (active)
10,CN(C)CCCOc1nc2c(c(=O)n(C)c(=O)n2C)n1C,1.5 (inactive)
11,COc1ccc(-c2onc(C)c2-c2ccc(C(=O)OC(C)C)o2)c(O)c1,0 (inactive)
12,O=C(CSc1nc2ccccc2c(=O)n1CC1CCCO1)N1CCN(c2ccccc2)CC1 (centres undefined),0 (inactive)
13,CCN(CC)c1ccc2cc(C(=O)NNC(=O)c3ccc(S(=O)(=O)N4CCCCC4)cc3)c(=O)oc2c1,0 (inactive)
14,O=C(CSc1nc2ccccc2[nH]1)NC1CCCc2ccccc21 (centres undefined),0 (inactive)
15,COc1ccccc1C(=O)NC(=S)NNC(=O)c1sc2ccccc2c1Cl,1 (active)
16,O=C(CSc1nnc(-c2cccnc2)o1)OC1CCCCC1,-0.5 (inactive)
17,CCOC(=O)c1cc(NC(=O)SCC(=O)O)c(C)nc1C,0 (inactive)
18,CCNC(=O)NC(=O)COC(=O)CCCSc1nc2ccccc2[nH]1,0 (inactive)
19,CCc1ccc(/C=C/C(=O)c2cc(Br)ccc(=O)c2O)cc1,1 (active)
20,C=C(C)CNC(=S)N/N=C(\C)c1ccc(Cl)s1,1 (active)
21,CCOC(=O)Cc1csc(NC(=S)NC(=O)c2ccccc2C)n1,1 (active)
22,CCC(=O)Nc1ccc2c(c1)ncn2-c1ccc(OC)cc1,0 (inactive)
23,CCc1ccc(NC(=S)NNC(=O)c2ccccc2OC(F)F)cc1,1 (active)
24,CC(NC(=O)COc1ccccc1)C(=O)NC1=NCCS1 (centres undefined),0 (inactive)
25,COc1cc(/C=C2\S/C(=N/S(=O)(=O)c3ccc(C)cc3)NC2=O)c([N+](=O)[O-])cc1OC,0 (inactive)
26,CSc1nc(-c2ccccc2)[nH]c(=S)c1C(C)=O,1 (active)

row,Compound,manual score
1,CC1=C(C)C(c2ccccc2)NC(=S)N1 (centres undefined),0 (inactive)
2,COc1ccc(CC(=O)Nc2cc(=O)n(C)c(=O)n2C)cc1,0 (inactive)
3,CCCCCNc1nc(-c2ccccc2)cs1,0 (inactive)
4,Cc1cccc(NC(=S)N/C(=N/S(=O)(=O)c2ccccc2)c2ccccc2)c1,1 (active)
5,COc1ccc(C)cc1NC(=O)C(=O)NNC(=O)c1ccco1,1 (active)
6,C=CCN1CCN(C(c2ccc(Cl)cc2)c2nnnn2CCc2ccc(OC)c(OC)c2)CC1 (centres undefined),0.5 (inactive)
7,Fc1cccc(-n2c(-c3ccco3)nc3nc4ccccc4nc32)c1,0 (inactive)
8,O=C(N/N=C(\c1ccccc1)c1cccnc1)C(O)(c1ccccc1)c1ccccc1,-1 (active)
9,Cc1cccc2sc(NC(=O)Cn3cccc3)nc12,1 (active)
10,Cc1c(C#N)c2ncn(CC#N)c(=O)c2n1-c1ccccc1,0 (inactive)
11,CCn1c(SCC(=O)Nc2oc(-c3ccccc3)c(-c3ccccc3)c2C#N)nnc1-c1ccco1,0 (inactive)
12,O=c1c(O)c(-c2cccs2)oc2ccc(Cl)cc12,3 (inactive)
13,CN1CCN(C(=O)c2sc(=S)n(-c3ccccc3)c2N)CC1,0 (inactive)
14,C=CCOc1cccc(C2/C(=C(/O)c3ccc(C)cc3)C(=O)C(=O)N2CCN2CCOCC2)c1 (centres undefined),0 (inactive)
15,c1ccc2c(Nc3nnc(-c4ccncc4)s3)cccc2c1,0 (inactive)
16,CC(C)NC(=O)/C(=C/c1ccco1)c1ccccc1,0 (inactive)
17,CCNC(=S)N/N=C1\C(=O)c2cccc3cccc1c23,1 (active)
18,CCC(=O)Oc1ccc(C/C(=N\O)c2ccc(O)cc2O)o1,-1 (active)
19,S=c1[nH]nc(CSc2nc3ccccc3s2)n1C1CCCCC1,1 (active)
20,N#CCN1C(=S)N=C(Nc2cccc(Cl)c2)C12CCCCC2,0 (inactive)
21,O=C1CC(C(=O)Nc2ccc(Br)cc2)C2(CCCC2)O1 (centres undefined),0 (inactive)
22,CCOC(=O)CSc1nc(C)c2cc(OC)ccc2n1,0 (inactive)
23,Cc1cc2nc(CCN(C(=S)NCC(C)C)C3CCCC3)[nH]c2cc1C,0 (inactive)
24,Cc1cc(C)nc(Sc2ncnc3sc4c(c23)CCC4)n1,1 (active)
25,Cc1ccc(N=C2CCCN2Cc2ccccc2)c(C#N)c1,-1 (active)
26,COC(=O)c1ccccc1NC(=S)NC(=O)c1ccccc1,1 (active)

row,Compound,manual score
1,CCCOC(=O)c1ccc(NC(=O)c2ccoc2C)cc1,0 (inactive)
2,COc1ccc(Cn2c(=S)[nH]c3ccsc3c2=O)cc1,1 (active)
3,Cc1cc(C)nc(N2CCCC(C(=O)NCCc3ccc(F)cc3)C2)n1 (centres undefined),0 (inactive)
4,Cc1ccc(C2CC2c2n[nH]c(=S)n2-c2ccc(C)cc2)cc1 (centres undefined),1 (active)
5,Cc1ccc(OCC(=O)NC(=S)Nc2cccc(C)n2)cc1,1 (active)
6,CNc1nc(Cl)nc(NC(C)(C)C)n1,0 (inactive)
7,O=C1c2ccccc2C(=O)N1Nc1ccccc1,0 (inactive)
8,O=C(NNC(=O)c1cc(-c2ccccc2)n(-c2ccccc2)n1)c1cccc([N+](=O)[O-])c1,1 (active)
9,CCCCOC(=O)c1ccc(NC(=S)NC(=O)c2c(Br)c(C)nn2C)cc1,1 (active)
10,Cn1c(SCC(=O)N2c3ccccc3CCc3ccccc32)nnc1-c1ccc(O)cc1,0 (inactive)
11,Cc1ccc(C(=O)NC(=S)Nc2ccccc2C(F)(F)F)cc1C,1 (active)
12,Cc1ccc(N2CC(C(=O)N/N=C/c3sccc3C)CC2=O)cc1 (centres undefined),0 (inactive)
13,Cc1cc2cc3c(cc2nc1SCC(=O)N1CCN(C(=O)c2ccco2)CC1)OCO3,-1 (active)
14,O=C(O/N=C\c1ccc(N2CCCCC2)c([N+](=O)[O-])c1)c1c(F)cccc1F,0 (inactive)
15,Cn1c(=O)c(NCCc2ccccc2)c2c3c(cccc31)C(=O)c1ccccc1-2,3 (inactive)
16,O=C(NNS(=O)(=O)c1cc(Cl)cc(Cl)c1)c1sccc1-n1cccc1,0 (inactive)
17,O=C(NC(=S)NCCC1=CCCCC1)c1cncc(Br)c1,1 (active)
18,CCCCN(C)C1=Nc2cccc3cccc1c23,0 (inactive)
19,Cc1ccc(/C=N\NC(=O)c2cc([N+](=O)[O-])cc([N+](=O)[O-])c2)o1,1 (active)
20,CN1/C(=C\C=C2/C(=O)Oc3ccccc3C2=O)C(C)(C)c2ccccc21,3 (inactive)
21,O=c1c2cccnc2[nH]c(=S)n1CCCN1CCN(c2ccc(F)cc2)CC1,1 (active)
22,CC1(C)CC2CC(C)(CN2c2ncnc3ccccc23)C1 (centres undefined),0 (inactive)
23,COc1cc(C)ccc1OCCOc1cc(C)ccc1Cl,0 (inactive)
24,Cc1ccc2c(c1)N(CC(=O)N(Cc1ccccn1)Cc1ccco1)C(=O)C(C(C)C)O2 (centres undefined),0 (inactive)
25,C=C(C)C1CC=C(C)/C(=N/NC(=O)c2ccc(NC(=O)CCC)cc2)C1 (centres undefined),0 (inactive)
26,CC(C)c1nc(N2CCOCC2)c(C#N)c2c1CCCC2,0 (inactive)
